Drawing on ChEMBL document CHEMBL3988442, “University of Dundee, Small-Polar-MMV Screening Library” (2021), this text covers Percent Effect for six compounds.

Holding throughout (design): scale not given: direction of the effect not stated beside the values
In assay [1] the target is Protein translocase subunit SecA (Escherichia coli (strain K12)) (UniProt P10408). The assay is described as follows: Assay to Identify E. coli SecA ATPase Inhibitors. Type of assay: functional. The conditions noted are these: 30 µM.
Protein translocase subunit SecA (Escherichia coli (strain K12)), sequence (P10408 whole entry): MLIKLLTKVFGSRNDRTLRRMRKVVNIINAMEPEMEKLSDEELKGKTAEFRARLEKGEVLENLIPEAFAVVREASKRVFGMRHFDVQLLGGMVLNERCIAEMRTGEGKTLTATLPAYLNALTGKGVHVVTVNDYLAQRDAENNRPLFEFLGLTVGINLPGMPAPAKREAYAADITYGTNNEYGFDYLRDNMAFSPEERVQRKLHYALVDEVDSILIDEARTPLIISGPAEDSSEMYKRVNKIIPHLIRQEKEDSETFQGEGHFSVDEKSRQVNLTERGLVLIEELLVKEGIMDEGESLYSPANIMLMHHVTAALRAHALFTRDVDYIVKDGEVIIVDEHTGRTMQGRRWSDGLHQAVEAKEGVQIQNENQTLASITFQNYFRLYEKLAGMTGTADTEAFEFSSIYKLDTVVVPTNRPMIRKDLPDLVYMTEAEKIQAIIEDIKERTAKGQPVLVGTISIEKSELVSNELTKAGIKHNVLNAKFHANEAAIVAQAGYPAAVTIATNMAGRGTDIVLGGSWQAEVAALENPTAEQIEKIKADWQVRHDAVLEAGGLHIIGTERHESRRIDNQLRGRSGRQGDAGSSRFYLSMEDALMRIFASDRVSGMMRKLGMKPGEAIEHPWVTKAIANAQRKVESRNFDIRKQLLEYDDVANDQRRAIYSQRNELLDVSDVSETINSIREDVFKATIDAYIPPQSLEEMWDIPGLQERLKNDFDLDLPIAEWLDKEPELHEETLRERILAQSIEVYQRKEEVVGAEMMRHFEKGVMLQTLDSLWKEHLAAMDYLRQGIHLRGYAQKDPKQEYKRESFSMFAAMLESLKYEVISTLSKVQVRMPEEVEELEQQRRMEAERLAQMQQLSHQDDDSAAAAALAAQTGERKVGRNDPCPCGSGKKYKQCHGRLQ
Assay [2] concerns the target T1, Ubiquitin-activating enzyme e1, putative (Leishmania donovani (strain BPK282A1)) (UniProt E9BSI1).
T1 sequence (whole entry): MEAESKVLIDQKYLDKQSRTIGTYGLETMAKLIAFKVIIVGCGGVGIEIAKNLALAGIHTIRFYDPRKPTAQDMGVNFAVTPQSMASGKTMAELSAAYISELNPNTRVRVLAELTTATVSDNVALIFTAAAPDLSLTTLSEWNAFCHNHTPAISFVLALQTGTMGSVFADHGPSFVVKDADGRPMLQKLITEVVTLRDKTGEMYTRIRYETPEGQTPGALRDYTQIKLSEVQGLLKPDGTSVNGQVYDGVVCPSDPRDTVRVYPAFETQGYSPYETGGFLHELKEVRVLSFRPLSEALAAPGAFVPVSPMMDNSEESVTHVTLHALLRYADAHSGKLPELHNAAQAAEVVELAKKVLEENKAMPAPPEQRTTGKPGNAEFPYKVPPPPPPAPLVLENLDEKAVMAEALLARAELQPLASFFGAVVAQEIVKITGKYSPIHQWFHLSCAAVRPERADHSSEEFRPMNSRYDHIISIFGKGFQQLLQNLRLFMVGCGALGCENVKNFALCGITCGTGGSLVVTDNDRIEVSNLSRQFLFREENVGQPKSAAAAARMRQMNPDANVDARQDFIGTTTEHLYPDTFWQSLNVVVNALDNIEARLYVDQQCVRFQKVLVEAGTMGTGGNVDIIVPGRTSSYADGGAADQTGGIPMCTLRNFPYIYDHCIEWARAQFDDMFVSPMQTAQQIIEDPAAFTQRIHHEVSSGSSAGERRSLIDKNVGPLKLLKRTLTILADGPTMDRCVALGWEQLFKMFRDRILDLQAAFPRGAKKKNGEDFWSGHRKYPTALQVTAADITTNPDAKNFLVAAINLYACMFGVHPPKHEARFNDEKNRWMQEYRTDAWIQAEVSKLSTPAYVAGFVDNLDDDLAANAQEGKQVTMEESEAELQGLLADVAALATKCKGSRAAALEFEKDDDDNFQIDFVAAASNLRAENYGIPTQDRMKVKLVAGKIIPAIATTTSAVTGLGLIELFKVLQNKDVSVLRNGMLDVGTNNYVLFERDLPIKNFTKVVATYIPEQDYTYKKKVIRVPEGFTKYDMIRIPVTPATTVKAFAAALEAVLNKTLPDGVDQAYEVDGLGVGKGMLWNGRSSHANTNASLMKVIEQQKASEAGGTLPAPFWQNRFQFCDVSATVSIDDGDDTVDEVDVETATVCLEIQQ
The assay is described as follows: Leishmania donovani Ubiquitin Activating Enzyme (LdE1). It is filed as functional. The conditions noted are these: 30 µM.

Assay [3] concerns the target AMP-activated protein kinase, AMPK (Homo sapiens) (UniProt P54646+O43741+P54619+Q9UGJ0+Q9Y478+Q13131+Q9UGI9). The assay is described as follows: AMP-dependent Kinase enzyme assay. An in vitro enzyme assay that detects ADP turnover that is directly proportional to AMPK activity. This uses naive AMPK that is activated during the assay with MK-8722. Type of assay: functional. The settings on record: 30 µM.

The target in assay [4] is Sialic acid-binding Ig-like lectin 9 (Homo sapiens) (UniProt Q9Y336). The assay is described as follows: Hs-Siglec9 ALPHAscreen SOP 20170721. The conditions noted are these: 10 µM.
Sialic acid-binding Ig-like lectin 9 (Homo sapiens), sequence (Q9Y336 whole entry): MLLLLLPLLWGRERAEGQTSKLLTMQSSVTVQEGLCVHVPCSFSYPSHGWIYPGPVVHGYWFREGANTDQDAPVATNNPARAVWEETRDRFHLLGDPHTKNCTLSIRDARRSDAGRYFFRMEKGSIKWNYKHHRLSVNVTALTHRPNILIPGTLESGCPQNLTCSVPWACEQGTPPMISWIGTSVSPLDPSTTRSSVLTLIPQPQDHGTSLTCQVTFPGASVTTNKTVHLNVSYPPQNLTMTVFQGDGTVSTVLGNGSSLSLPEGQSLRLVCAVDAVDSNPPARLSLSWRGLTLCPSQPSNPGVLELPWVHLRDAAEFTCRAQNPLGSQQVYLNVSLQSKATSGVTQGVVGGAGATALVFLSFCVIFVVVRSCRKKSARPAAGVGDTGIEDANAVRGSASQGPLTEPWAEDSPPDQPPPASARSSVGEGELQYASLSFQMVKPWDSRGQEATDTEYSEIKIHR
Another assay relates to Trypanosoma cruzi. The assay is described as follows: Trypanosoma cruzi phosphomannomutase and mannose-1-phosphate guanylyltransferase assay. It is filed as functional. The settings on record: 10 µM.
Assay [5] concerns the target T2, Arginase-2, mitochondrial (Homo sapiens) (UniProt P78540).
T2 sequence (whole entry): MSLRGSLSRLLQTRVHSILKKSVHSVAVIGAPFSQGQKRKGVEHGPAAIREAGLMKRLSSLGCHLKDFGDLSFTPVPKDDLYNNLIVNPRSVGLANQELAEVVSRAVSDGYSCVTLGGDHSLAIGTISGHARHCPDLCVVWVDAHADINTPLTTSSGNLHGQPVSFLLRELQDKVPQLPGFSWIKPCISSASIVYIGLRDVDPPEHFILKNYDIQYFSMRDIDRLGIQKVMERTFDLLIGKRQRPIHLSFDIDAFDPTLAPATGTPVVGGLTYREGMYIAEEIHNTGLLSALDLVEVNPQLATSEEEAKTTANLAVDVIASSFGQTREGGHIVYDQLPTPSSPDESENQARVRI
The assay is described as follows: in vitro enzyme assay to detect the production of urea directly proportional to the activity of Arginase II. Note: in the data most compounds retested in dose-response had high values. Type of assay: functional. The conditions noted are these: 33.3 µM.

In assay [6] the target is T3, Proteasome subunit beta (Trypanosoma cruzi) (UniProt O96673).
T3 sequence (whole entry): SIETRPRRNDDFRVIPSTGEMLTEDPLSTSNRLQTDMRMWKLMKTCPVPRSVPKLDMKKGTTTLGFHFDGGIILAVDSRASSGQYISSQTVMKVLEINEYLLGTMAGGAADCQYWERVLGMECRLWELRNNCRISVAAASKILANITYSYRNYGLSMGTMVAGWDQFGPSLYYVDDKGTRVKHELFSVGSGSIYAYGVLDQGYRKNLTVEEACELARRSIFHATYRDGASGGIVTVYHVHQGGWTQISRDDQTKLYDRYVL
The assay is described as follows: Trypanosoma cruzi proteasome chymotrypsin-like activity (TcProtChymo) assay. Note: in the data most compounds retested in dose-response had high values. It is filed as functional. The settings on record: 9.37 µM.

For a further assay, the species on record is Homo sapiens. Description: To identify inhibition of the IFN signalling (Jak-Stat) pathway via expression of an eGFP reporter gene under the control of an IFN-stimulated response element (ISRE) containing MxA promoter. Type of assay: functional. The settings on record: 30 µM.
Assay [7] deals with T4, Tyrosyl-tRNA synthetase, putative (Trypanosoma cruzi (strain CL Brener)) (UniProt Q4DSP6).
T4 sequence (whole entry): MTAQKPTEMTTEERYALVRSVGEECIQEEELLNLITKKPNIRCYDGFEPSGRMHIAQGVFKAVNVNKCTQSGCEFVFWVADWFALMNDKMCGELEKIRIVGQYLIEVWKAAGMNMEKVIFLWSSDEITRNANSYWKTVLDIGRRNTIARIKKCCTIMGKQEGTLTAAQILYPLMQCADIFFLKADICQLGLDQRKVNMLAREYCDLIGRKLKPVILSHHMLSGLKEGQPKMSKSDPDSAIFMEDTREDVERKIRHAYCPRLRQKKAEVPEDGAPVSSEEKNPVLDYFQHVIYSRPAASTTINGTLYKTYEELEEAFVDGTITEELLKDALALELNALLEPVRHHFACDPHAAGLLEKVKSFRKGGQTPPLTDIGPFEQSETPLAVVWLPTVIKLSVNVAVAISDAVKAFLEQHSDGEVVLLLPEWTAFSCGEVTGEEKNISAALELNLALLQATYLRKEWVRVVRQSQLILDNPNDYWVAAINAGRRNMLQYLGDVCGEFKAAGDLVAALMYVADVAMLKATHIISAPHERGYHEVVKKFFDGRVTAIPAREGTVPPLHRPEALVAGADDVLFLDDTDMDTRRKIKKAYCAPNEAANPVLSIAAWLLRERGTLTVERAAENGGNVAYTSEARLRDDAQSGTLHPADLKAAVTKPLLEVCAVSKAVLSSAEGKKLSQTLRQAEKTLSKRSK
Description: Trypanosoma cruzi tyrosyl tRNA synthetase (TcYRS) _High Tyrosine SOP. Note: in the data most compounds retested in dose-response had high values. It is filed as functional. The settings on record: 30 µM.

Assay [8] deals with T4, Tyrosyl-tRNA synthetase, putative (Trypanosoma cruzi (strain CL Brener)). Description: Trypanosoma cruzi tyrosyl tRNA synthetase (TcYRS) SOP. It is filed as functional. The settings on record: 30 µM.
The target in assay [9] is Chromo domain-containing protein 1 (Saccharomyces cerevisiae (strain ATCC 204508 / S288c) (Baker's yeast)) (UniProt P32657). Description: ScCHD-1 Enzyme Inhibition Assay. Note: in the data most compounds retested in dose-response had high values. It is filed as functional. The settings on record: 30 µM.
Chromo domain-containing protein 1 (Saccharomyces cerevisiae (strain ATCC 204508 / S288c) (Baker's yeast)), sequence (P32657 whole entry, the tested form may be a part): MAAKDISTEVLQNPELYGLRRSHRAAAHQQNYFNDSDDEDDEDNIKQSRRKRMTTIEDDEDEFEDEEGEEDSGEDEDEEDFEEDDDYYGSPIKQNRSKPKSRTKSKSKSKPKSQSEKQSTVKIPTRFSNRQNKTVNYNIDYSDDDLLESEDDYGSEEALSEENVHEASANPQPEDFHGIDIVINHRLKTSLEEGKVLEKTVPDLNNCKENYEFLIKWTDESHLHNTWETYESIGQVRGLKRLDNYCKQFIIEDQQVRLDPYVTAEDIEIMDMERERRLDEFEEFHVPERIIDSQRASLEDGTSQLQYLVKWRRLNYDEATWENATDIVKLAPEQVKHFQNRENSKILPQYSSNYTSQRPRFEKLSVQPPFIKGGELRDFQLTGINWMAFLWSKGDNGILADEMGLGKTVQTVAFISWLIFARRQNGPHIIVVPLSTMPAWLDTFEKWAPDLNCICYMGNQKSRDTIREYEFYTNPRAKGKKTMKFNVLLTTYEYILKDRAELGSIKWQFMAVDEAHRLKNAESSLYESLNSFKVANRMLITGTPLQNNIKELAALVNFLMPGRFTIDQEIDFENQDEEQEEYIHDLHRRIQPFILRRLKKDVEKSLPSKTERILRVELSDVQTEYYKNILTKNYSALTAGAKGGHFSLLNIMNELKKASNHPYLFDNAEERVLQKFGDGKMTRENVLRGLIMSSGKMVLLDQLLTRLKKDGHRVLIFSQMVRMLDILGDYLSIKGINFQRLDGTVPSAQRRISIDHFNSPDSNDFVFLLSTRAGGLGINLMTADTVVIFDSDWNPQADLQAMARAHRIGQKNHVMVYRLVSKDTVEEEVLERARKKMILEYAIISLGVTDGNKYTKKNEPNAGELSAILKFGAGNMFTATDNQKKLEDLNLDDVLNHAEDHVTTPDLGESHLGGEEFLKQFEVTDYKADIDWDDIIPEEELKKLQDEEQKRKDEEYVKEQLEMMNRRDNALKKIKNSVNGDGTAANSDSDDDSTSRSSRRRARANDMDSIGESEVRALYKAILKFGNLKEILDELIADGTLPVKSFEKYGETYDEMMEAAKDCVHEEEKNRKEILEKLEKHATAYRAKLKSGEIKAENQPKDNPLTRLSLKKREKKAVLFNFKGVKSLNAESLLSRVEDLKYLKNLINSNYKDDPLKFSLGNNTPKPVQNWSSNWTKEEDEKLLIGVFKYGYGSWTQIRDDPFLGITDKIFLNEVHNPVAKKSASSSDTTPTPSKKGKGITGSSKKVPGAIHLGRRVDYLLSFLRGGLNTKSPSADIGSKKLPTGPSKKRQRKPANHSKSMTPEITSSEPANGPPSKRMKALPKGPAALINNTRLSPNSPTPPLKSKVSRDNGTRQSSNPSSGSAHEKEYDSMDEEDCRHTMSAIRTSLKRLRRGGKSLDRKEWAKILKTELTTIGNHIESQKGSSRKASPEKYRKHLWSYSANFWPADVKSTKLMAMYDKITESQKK

For part of these data: Entries with a potency or affinity are not part of this list.

For `Cc1cnnn1Cc1ncn2c1CN(Cc1cccs1)CCC2`, the Percent Effect is -5.14% in assay [1]; 2.7% in [2]; -2.96% in [3]; -6.54% in assay [4]; -5.18% in the assay on Trypanosoma cruzi; -0.955% in assay [5]. In addition, the Percent Effect is 15.3% in assay [6]; 14.8% in the assay listed under Homo sapiens; 2.16% in assay [7]; 5.13% in assay [8]; -3.69% in assay [9].

For the compound `Cc1occc1C(=O)N1CCc2c(COCC3CC3)cncc2C1`, the Percent Effect in assay [1] was -1.99%; in assay [2] it was 18.9%; in [3], -0.121%; in assay [4], -6.57%; in the assay on Trypanosoma cruzi, 3.03%; in [5], 7.96%. Moreover, the Percent Effect is 26.8% in assay [6]; 13.8% in the assay listed under Homo sapiens; 10.8% in assay [7]; 20.5% in [8]; -0.136% in [9].

As to `CN(Cc1ccccc1O)C(=O)NC1CCCN(c2ncccn2)C1` (stereo unspecified), the Percent Effect in assay [1] was -1.53%; in assay [2], 15.8%; in [3], 0.343%; in assay [4] it was -3.02%; in the assay on Trypanosoma cruzi it was -7.89%; in assay [5], -1.53%. Besides, the Percent Effect is 6.01% in assay [6]; 26.3% in the assay filed under Homo sapiens; 2.45% in assay [7]; 7.32% in [8]; -8.65% in assay [9].

Take `CC(=O)N1CCCC(c2cnc(-c3c(C)nn(C)c3C)cn2)C1` (stereo unspecified): the Percent Effect in assay [1] is -2.17%; in assay [2], 0%; in [3], 6.16%; in assay [4], -0.374%; in the assay with Trypanosoma cruzi it was -2.17%; in [5], -1.17%. Besides, the Percent Effect in assay [6] was -4.67%; in the assay listed under Homo sapiens it was 8.02%; in assay [7], 2.13%; in [8], 6.41%; in assay [9], -1.64%.

Take `Cn1ccc(C(=O)NC2CCC23CCN(C(=O)N2CCCC2)CC3)c1` (stereo unspecified): the Percent Effect in assay [1] is -3.06%; in assay [2] it was 16.2%; in assay [3] it was 3.04%; in [4], -9.67%; in the assay with Trypanosoma cruzi, 3.42%; in [5], -6.05%. Besides, the Percent Effect in [6] is 19.2%; in the assay filed under Homo sapiens it was -7.3%; in assay [7], 6.49%; in assay [8] it was 15.4%; in [9], 1.18%.

For the compound `CCC1CN(c2nnc(C)c(C)c2C#N)CCO1` (stereo unspecified), the Percent Effect was -3.31% in [1]; 2.63% in [2]; -17.9% in [3]; -4.88% in assay [4]; 6.96% in the assay on Trypanosoma cruzi; 1.15% in assay [5]. The Percent Effect is 20.7% in [6]; 9.86% in the assay listed under Homo sapiens; 0.49% in [7]; 21.9% in [8]; -13.8% in assay [9].
